Among the data in PubChem BioAssay (NCI) are growth values, retold here.

Common to all, as to assay: NCI-60 one-dose screen, 48 h (100 = growth as untreated, 0 = no growth, -100 = all killed)
The test system of one assay is SR leukemia. The settings on record: 10 µM unless noted.
For the next assay, the system named is RPMI-8226 leukemia. The settings on record: 10 µM unless noted.
In the next assay the test system is OVCAR-8 ovarian. The settings on record: 10 µM unless noted.
The subject of the next assay is OVCAR-5 ovarian. The conditions noted are these: 10 µM unless noted.
A further assay has as its system OVCAR-4 ovarian. The conditions noted are these: 10 µM unless noted.
The test system of a further assay is SK-OV-3 ovarian. The conditions noted are these: 10 µM unless noted.
In another assay the test system is IGROV1 ovarian. The settings on record: 10 µM unless noted.
The subject of the next assay is OVCAR-3 ovarian. The settings on record: 10 µM unless noted.
For the next assay, the system named is HS 578T breast. The conditions noted are these: 10 µM.
A further assay relates to NCI/ADR-RES ovarian. The settings on record: 10 µM unless noted.
The next assay deals with T-47D breast. The conditions noted are these: 10 µM unless noted.
In another assay the test system is BT-549 breast. The conditions noted are these: 10 µM unless noted.
For the next assay, the system named is MDA-MB-435 melanoma. The settings on record: 10 µM unless noted.
The test system of another assay is SW-620 colon. The settings on record: 10 µM unless noted.
In a further assay the test system is MCF7 breast. The settings on record: 10 µM unless noted.
The next assay deals with HCT-116 colon. The conditions noted are these: 10 µM unless noted.
In a further assay the test system is HCC-2998 colon. The settings on record: 10 µM.
The test system of the next assay is KM12 colon. The conditions noted are these: 10 µM unless noted.

Compounds without any hit were thinned out: in the full panel of roughly 83,000, 20% have a hit.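 A percent growth of 40 corresponds to 60% growth inhibition; 0 means no net growth; -100 means all cells died. Active threshold: below 10.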 A number with no mark means an inactive call. Activity calls are given as the source filed them.

`Cc1cc(N2CCCC2)nc(N(CCCNc2ccnc3cc(Cl)ccc23)Cc2ccc3c(c2)OCO3)n1`: the growth is -36% (active) with SR leukemia; -31.2% (active) in the assay on RPMI-8226 leukemia; -2.12% (active) with OVCAR-8 ovarian; -3.2% (active) in the assay on OVCAR-5 ovarian; 13.5% in the assay on OVCAR-4 ovarian; 53.5% with SK-OV-3 ovarian. Moreover, the growth is -7.14% (active) in the assay on IGROV1 ovarian; -32.8% (active) in the assay on OVCAR-3 ovarian; -32.2% (active) in the assay with HS 578T breast; 1.74% (active) in the assay on NCI/ADR-RES ovarian; -18.4% (active) in the assay on T-47D breast; -14.1% (active) in the assay with BT-549 breast. Besides, the growth with MDA-MB-435 melanoma is -71.9% (active); with SW-620 colon, -27% (active); in the assay with MCF7 breast, -12.8% (active); in the assay with HCT-116 colon, -22.9% (active); in the assay on HCC-2998 colon, -52.4% (active); in the assay on KM12 colon, 19.1%.
With `CCNCCNc1cc(-c2ccc(Cl)c(Cl)c2)c(C#N)c2nc3ccccc3n12`, the growth in the assay with SR leukemia was -30.9% (active); in the assay on RPMI-8226 leukemia, -39.2% (active); in the assay with OVCAR-8 ovarian, -66% (active); with OVCAR-5 ovarian it was -76% (active); with OVCAR-4 ovarian it was -78.4% (active); with SK-OV-3 ovarian, -94.1% (active). The growth in the assay with IGROV1 ovarian was -70.7% (active); in the assay on OVCAR-3 ovarian, -94% (active); with HS 578T breast, -45.7% (active); in the assay with NCI/ADR-RES ovarian, -73.4% (active); with T-47D breast it was -60.8% (active); with BT-549 breast it was -70.5% (active). For the same compound, the growth in the assay on MDA-MB-435 melanoma is -95% (active); with SW-620 colon, -67.3% (active); in the assay with MCF7 breast, -72% (active); with HCT-116 colon, -87.3% (active); in the assay on HCC-2998 colon, -87.1% (active).
In the case of `CC1(O)CCC(Nc2cc(-c3ccc(C(F)(F)F)cc3)c(C#N)c3nc4ccccc4n23)CC1` (configuration not stated), the growth was 79.4% in the assay on SR leukemia; 56.8% in the assay with RPMI-8226 leukemia; 78.3% in the assay with OVCAR-8 ovarian; 99% in the assay with OVCAR-5 ovarian; 55.2% in the assay with OVCAR-4 ovarian; 68.6% in the assay on SK-OV-3 ovarian. Further, the growth in the assay on IGROV1 ovarian was 79.3%; with OVCAR-3 ovarian, 81.4%; in the assay with HS 578T breast, 74.4%; with NCI/ADR-RES ovarian, 61.8%; with T-47D breast, 53%; in the assay with BT-549 breast it was 38.2%. Moreover, the growth in the assay on MDA-MB-435 melanoma is 64.7%; in the assay with SW-620 colon, 90.5%; in the assay on MCF7 breast, 43.9%; in the assay on HCT-116 colon, 53.6%; in the assay with HCC-2998 colon it was 86.5%; in the assay on KM12 colon it was 68.7%.
As to `[2H]C1([2H])[C@H](C)O[C@H](C)C([2H])([2H])N1c1ccc(NC(=O)c2cccc(-c3ccc(OC(F)(F)F)cc3)c2C)cn1`, the growth is 56.4% in the assay with SR leukemia; 53.3% with RPMI-8226 leukemia; 79.1% in the assay on OVCAR-8 ovarian; 100% in the assay with OVCAR-5 ovarian; 65.8% with OVCAR-4 ovarian; 63.2% in the assay on SK-OV-3 ovarian. The growth with IGROV1 ovarian is 65.2%; in the assay on OVCAR-3 ovarian, 84.6%; in the assay with HS 578T breast, 88.2%; with NCI/ADR-RES ovarian it was 58.4%; in the assay with T-47D breast it was 41.7%; in the assay on BT-549 breast, 63.9%. The growth in the assay on MDA-MB-435 melanoma is 73.4%; in the assay with SW-620 colon, 90%; with MCF7 breast, 66.8%; in the assay on HCT-116 colon it was 56.9%; with HCC-2998 colon, 82.4%; in the assay on KM12 colon it was 73.2%.
For `Fc1ccc(NCc2cn(-c3ccccc3)nc2-c2ccc(OCc3ccccc3)cc2)cc1Cl`, the growth in the assay with SR leukemia is 96.1%; with RPMI-8226 leukemia it was 98%; in the assay with OVCAR-8 ovarian it was 105%; in the assay on OVCAR-5 ovarian, 86.6%; in the assay on OVCAR-4 ovarian, 97.5%; with SK-OV-3 ovarian, 82.3%. Besides, the growth in the assay on IGROV1 ovarian was 96.9%; with OVCAR-3 ovarian, 97.3%; in the assay on HS 578T breast it was 104%; in the assay with NCI/ADR-RES ovarian, 95.4%; in the assay with T-47D breast, 79.8%; in the assay with BT-549 breast, 89.6%. For the same compound, the growth with MDA-MB-435 melanoma was 102%; in the assay with SW-620 colon, 108%; in the assay with MCF7 breast it was 94.1%; with HCT-116 colon it was 76.8%; with HCC-2998 colon, 102%; with KM12 colon, 98%.
As for `O=C1CC(c2cccc(F)c2)c2c(n[nH]c2-c2ccc(Cl)cc2)N1` (configuration not stated), the growth in the assay on SR leukemia was 89.3%; in the assay on RPMI-8226 leukemia, 81.8%; in the assay on OVCAR-8 ovarian it was 85.9%; with OVCAR-5 ovarian, 84.7%; in the assay on OVCAR-4 ovarian, 95.4%; in the assay with SK-OV-3 ovarian it was 86.4%. In addition, the growth in the assay on IGROV1 ovarian is 101%; with OVCAR-3 ovarian, 100%; in the assay with HS 578T breast it was 91.2%; in the assay on NCI/ADR-RES ovarian, 93.9%; in the assay on T-47D breast it was 55.8%; with BT-549 breast, 92.4%. In addition, the growth with MDA-MB-435 melanoma is 99.5%; in the assay on SW-620 colon it was 114%; in the assay on MCF7 breast it was 96.5%; in the assay on HCT-116 colon, 74.4%; in the assay with HCC-2998 colon, 102%; in the assay on KM12 colon, 91.7%.
As to `CN1CCN(c2nc(NCCNc3ccnc4cc(Cl)ccc34)c3ccccc3n2)CC1`, the growth in the assay with SR leukemia was -23.4% (active); in the assay on RPMI-8226 leukemia, 3.82% (active); in the assay on OVCAR-8 ovarian, 12.4%; in the assay on OVCAR-5 ovarian it was 59.9%; in the assay with OVCAR-4 ovarian, -0.851% (active); with SK-OV-3 ovarian it was 44.6%. Further, the growth with IGROV1 ovarian was 30.2%; in the assay with OVCAR-3 ovarian, 17.4%; with HS 578T breast, 28.2%; with NCI/ADR-RES ovarian it was 85.5%; in the assay with T-47D breast, 0.35% (active); with BT-549 breast, 28.3%. For the same compound, the growth in the assay on MDA-MB-435 melanoma was -11.4% (active); in the assay on SW-620 colon, 26.5%; in the assay on MCF7 breast, 36%; in the assay on HCT-116 colon, 6.36% (active); with HCC-2998 colon it was 9.65% (active); with KM12 colon, 29.2%.
Consider `C=C1CC[C@@H]2[C@](C)(COC(C)=O)[C@H](OC(C)=O)CC[C@@]2(C)[C@@H]1C/C=C1/C(=O)OC[C@H]1OC(C)=O`, for which the growth with SR leukemia is 5.73% (active); with RPMI-8226 leukemia it was 14.1%; with OVCAR-8 ovarian, 27.1%; with OVCAR-5 ovarian, 53.7%; in the assay on OVCAR-4 ovarian, 66.5%; in the assay on SK-OV-3 ovarian it was 101%. The growth with IGROV1 ovarian is 103%; with OVCAR-3 ovarian, -21.3% (active); with HS 578T breast, 100%; in the assay on NCI/ADR-RES ovarian, 25%; with T-47D breast it was 42.8%; in the assay on BT-549 breast, 27.4%. Also, the growth in the assay on MDA-MB-435 melanoma is 33.1%; in the assay with SW-620 colon, -21.9% (active); in the assay with MCF7 breast, 22.9%; in the assay on HCT-116 colon, -37.3% (active); in the assay with HCC-2998 colon it was 67.3%.
